Results taken from PubChem BioAssay (EPA / NIEHS).
Calls of active or inactive are those of the source. How the source made its calls: active means hit-call score of the fitted dose curve at least 0.9, where 1 is the maximum; inactive means score below 0.9.

Experiment: APR_HepG2_MitoMass_72hr: Apredica 72-hour HepG2 Assay for Mitochondrial Mass (AID 2282924);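 further: MitoTracker Red CMXRos stain intensity per cell imaged as mitochondrial mass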
Conditions: high-content imaging, actives raise or lower the signal
Method: APR_HepG2_72hr is a cell-based, multiplexed-readout assay that uses HepG2, a human liver cell line, with measurements taken at 72 hours after chemical dosing in a 384-well plate.APR_HepG2_MitoMass_72hr is one of 10 assay component(s) measured or calculated from the APR_HepG2_72hr assay. It is designed to make measurements of cell phenotype, a form of morphology reporter, as detected with fluorescence intensity signals by HCS Fluorescent Imaging technology.Data from the assay component APR_HepG2_MitoMass_72hr was analyzed into 1 assay endpoint. This assay endpoint, APR_HepG2_MitoMass_72hr, was analyzed with bidirectional fitting relative to DMSO as the negative control and baseline of activity. Using a type of morphology reporter, gain or loss-of-signal activity can be used to understand changes in the signaling. Furthermore, this assay endpoint can be referred to as a primary readout, because this assay has produced multiple assay endpoints where this one serves a signaling function. To generalize the intended target to other relatable targets, this assay endpoint is annotated to the cell morphology intended target family, where the subfamily is organelle conformation.
Cells were treated with dimethyl sulfoxide (DMSO) as a solvent control at a final concentration of 0.5% v/v or with compounds in DMSO with a resulting final DMSO concentration of 0.5% v/v. Compound treatment was done at concentrations of 0.39, 0.78, 1.56, 3.12, 6.24, 12.5, 25, 50, 100, and 200 uM in duplicate on each plate. Cells were treated with compounds for 1, 24, or 72 hr. Carbonyl […] m-chloro-phenylhydrazone (CCCP) and taxol were used as positive controls for mitochondrial function and cytoskeletal stability, respectively; DMSO served as the negative control for this experiment. Cells were fixed by the direct addition of 50 uL formaldehyde in Hank's Balanced Salt Solution (HBSS) to a final concentration of 3.7%. After incubation in the fixation medium for 30 min at room temperature (293-298 K), cells were rinsed twice with HBSS and treated with cell permeabilization buffer (16 uL of 0.5% Triton X-100) for 10 min at room temperature (293-298 K) before labeling. For mitochondrial membrane potential and mitochondrial measurements, pre-fixed cells were incubated with 50 uL of MitoTracker Red CMXRos (Invitrogen) at a concentration of 250 nM for 30 min before fixation. In the remaining cases, post-fixed cells were labeled by incubation with a multiplexed mixture of primary antibodies in HBSS for 60 min at room temperature (293-298 K) to detect immunoreactivity of c-Jun (1:500), phospho-histone H3 (1:100), phospho-histone H2A.x (1:200), p53 (1:400), alpha-tubulin (1:200) and Hoechst 33342 (2 ug/mL). Cells were labeled for multiplexed imaging on two separate plates: a) Hoechst 33342, MitoTracker Red, phospho-histone H3, and alpha-tubulin, and b) Hoechst 33342, phospho-histone H2A.x, and c-Jun. A final rinse with HBSS (50 uL) was performed before analysis. The primary and secondary antibodies for the proteins were phospho-histone H3 (rabbit anti-phospho-histone H3 and FITC-donkey anti-rabbit IgG), phospho-histone H2A.x (mouse anti-phospho-histone H2A.x and FITC-donkey anti-mouse IgG), c-Jun (rabbit anti-phospho-c-Jun and Cy3-donkey anti-rabbit IgG), p53 (sheep anti-p53 and Cy5-donkey anti-sheep IgG), alpha-tubulin (mouse anti-alpha-tubulin and Cy5-donkey anti-mouse IgG). These antibodies are available as the CellCiphr HepG2 assay kit (Millipore).Digital images of each well were captured using a Cellomics ArrayScan VTI (Thermo Scientific Cellomics) (0.8 NA objective, 0.63x optical coupler, and XF-93 filter set) at 20x magnification. The images were acquired using the autofocus feature of the ArrayScan instrument, which entails the following steps. First, the camera focuses on channel 1 (Hoechst 33342), where nuclei are identified. Second, a Z offset of 1 um is used for capturing mitochondria (MitoTracker Red). […]

Q: Which outcome does the source give for CCCCCCCc1ccc(O)cc1 here?
A: The outcome was “inactive”.

Q: With CCN(CC)c1ccccc1 as the compound, how does the outcome read?
A: Its outcome is “inactive”.

Q: Which outcome does the source give for COCCOCCO here?
A: Its outcome is “inactive”.

Q: With c1ccc(OP(Oc2ccccc2)Oc2ccccc2)cc1 as the compound, how does the outcome read?
A: Its outcome is “inactive”.

Q: For Cc1ccc(O)cc1C, which outcome is on record?
A: Its outcome is “inactive”.

Q: Which outcome does the source give for OCC1CO1 (stereo not given) here?
A: The outcome was “inactive”.

Q: With O=P1(N(CCCl)CCCl)NCCCO1 (stereo not given) as the compound, how does the outcome read?
A: The outcome was “inactive”.

Q: With O=[N+]([O-])c1ccc(Cl)c(Cl)c1 as the compound, how does the outcome read?
A: The outcome was “inactive”.

Q: Which AC50 does the source give for ClC1=C(Cl)C2(Cl)C3C(Cl)C(Cl)CC3C1(Cl)C2(Cl)Cl (stereo not given) here?
A: The AC50 was 136 µM (active).

Q: For CCOc1ccc(C(C)(C)COCc2cccc(Oc3ccccc3)c2)cc1, which outcome is on record?
A: Its outcome is “inactive”.

Q: Which outcome does the source give for CN(C)C(=O)Cl here?
A: The outcome was “inactive”.

Q: Which outcome does the source give for CCOP(=S)(Oc1ccc([N+](=O)[O-])cc1)c1ccccc1 (stereo not given) here?
A: Its outcome is “inactive”.

Q: With O=C(O)C(Cl)Cl as the compound, how does the outcome read?
A: Its outcome is “inactive”.

Q: Which outcome does the source give for CC(C)(C)c1ccc(O)cc1 here?
A: The outcome was “inactive”.

Q: With CCNc1nc(Cl)nc(NC(C)(C)C)n1 as the compound, how does the outcome read?
A: Its outcome is “inactive”.

Q: For Cc1ccc([N+](=O)[O-])cc1C, which outcome is on record?
A: The outcome was “inactive”.

Q: Which outcome does the source give for CCC1(c2ccccc2)C(=O)N=C(O)NC1=O (stereo not given) here?
A: Its outcome is “inactive”.

Q: For CC(Cl)(Cl)C(=O)O, which outcome is on record?
A: The outcome was “inactive”.

Q: Which outcome does the source give for CCOP(=S)(OCC)SCSCC here?
A: The outcome was “inactive”.

Q: With ClC(Cl)c1ccccc1 as the compound, how does the outcome read?
A: Its outcome is “inactive”.

Q: For [N-]=[N+]=[N-], which outcome is on record?
A: The outcome was “inactive”.

Q: Which outcome does the source give for Nc1ccc(Cl)cc1 here?
A: Its outcome is “inactive”.

Q: For Cc1cccc(N)c1, which outcome is on record?
A: Its outcome is “inactive”.

Q: For Cc1ccc(N)cc1N, which outcome is on record?
A: The outcome was “inactive”.

Q: Which outcome does the source give for O=P(Oc1ccccc1)(Oc1ccccc1)Oc1ccccc1 here?
A: Its outcome is “inactive”.

Q: With CCC(C)(C)c1ccc(O)cc1 as the compound, how does the AC50 read?
A: The AC50 was 88 µM (active).

Q: With c1nc[nH]n1 as the compound, how does the outcome read?
A: The outcome was “inactive”.

Q: With CCCCN(CCCC)SN(C)C(=O)Oc1cccc2c1OC(C)(C)C2 as the compound, how does the outcome read?
A: Its outcome is “inactive”.

Q: Which outcome does the source give for CCOC(=O)c1ccccc1C(=O)OCC here?
A: The outcome was “inactive”.

Q: Which outcome does the source give for CC(C)(C)OOC(C)(C)C here?
A: The outcome was “inactive”.

Q: With CCCCc1ccccc1 as the compound, how does the outcome read?
A: The outcome was “inactive”.

Q: For CCCCN(CCCC)N=O, which outcome is on record?
A: The outcome was “inactive”.

Q: For CSC(C)(C)C=NO, which outcome is on record?
A: Its outcome is “inactive”.

Q: With CC(Cc1ccc(OCC(=O)O)cc1)NCC(O)c1csc(C(F)(F)F)n1 (stereo not given) as the compound, how does the outcome read?
A: Its outcome is “inactive”.

Q: For c1ccc2c(c1)Nc1ccccc1S2, which outcome is on record?
A: The outcome was “inactive”.

Q: Which outcome does the source give for O=[N+]([O-])c1ccccc1 here?
A: The outcome was “inactive”.

Q: Which AC50 does the source give for CCCN(CCC)c1c([N+](=O)[O-])cc(C(C)C)cc1[N+](=O)[O-] here?
A: The AC50 was 40.9 µM (active).

Q: For Nc1ccc2ccccc2c1, which AC50 is on record?
A: Its AC50 is 69.8 µM (active).

Q: For ClC(Cl)(Cl)c1ccccc1, which outcome is on record?
A: Its outcome is “inactive”.

Q: For Nc1cc2c3c(c1)C(c1ccccc1)=N[C@@H](NC(=O)c1cccnc1)C(=O)N3CC2, which outcome is on record?
A: The outcome was “inactive”.
